Test results: PubChem BioAssay AID2291 (The Scripps Research Institute Molecular Screening Center, 2010)
About 75 (0.5%) of roughly 16,000 compounds were called active. The list comes from a sample in which actives are over-represented; it also holds similar structures and randomly drawn compounds. Values without a mark were called inactive. No stated cut-off is given here; in the data, active means inhibition above about 30%; inactive means the rest.

What follows are compounds tested against Protein phosphatase methylesterase 1 (Homo sapiens) (UniProt Q9Y570) (assay: Maybridge compound blocking human PME-1 (AID 2291)). Details: recombinant PME-1, FP-Rh probe fluorescence polarization; at 9 µM; hits give high values.
Protein phosphatase methylesterase 1 (Homo sapiens), sequence (Q9Y570 whole entry, looked up): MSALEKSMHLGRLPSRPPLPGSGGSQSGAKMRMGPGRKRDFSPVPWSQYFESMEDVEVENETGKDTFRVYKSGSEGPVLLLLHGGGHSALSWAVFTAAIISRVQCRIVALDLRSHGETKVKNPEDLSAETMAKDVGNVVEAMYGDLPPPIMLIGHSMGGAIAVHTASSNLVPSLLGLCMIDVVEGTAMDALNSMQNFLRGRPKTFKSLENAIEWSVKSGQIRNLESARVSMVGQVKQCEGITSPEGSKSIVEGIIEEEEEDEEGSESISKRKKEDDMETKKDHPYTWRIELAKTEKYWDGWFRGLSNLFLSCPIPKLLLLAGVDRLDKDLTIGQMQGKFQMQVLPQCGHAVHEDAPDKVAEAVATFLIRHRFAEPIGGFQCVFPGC
With `OC(COc1ccc(Cl)c(Cl)c1)CN1CCC(Nc2nccc(C(F)(F)F)n2)CC1` (stereo unspecified) the inhibition was -0.258%. `CCOC(=O)NN(C(=O)OCC)c1c(C)c(C)c(C)c(C)c1C` was tested, and the inhibition was -1.33%. Work on `COc1cccc(C(=O)c2sc3nsc(SCc4ccc(F)cc4)c3c2N)c1` yielded an inhibition of -5.96%. For `NNC(=O)c1csc(-c2ccc(C(F)(F)F)cn2)n1`, the inhibition was 4.74%. In the case of `COC(=O)c1cnc(Oc2ccc(N)cc2)cc1C(F)(F)F`, the inhibition is reported as 0.526%. `COC(=O)c1ccccc1NC(=O)c1ccc(Oc2cc(Cl)cc(Cl)c2)o1` was tested, and the inhibition was -2.65%. With `Cc1nc2ccccn2c1C(=O)N/N=C/c1cn(-c2ccccc2)nc1-c1cccs1` the inhibition was 1.07%. Compound `O=c1[nH]c2ccccc2c(=O)n1CCSc1ccc(Cl)cc1` has an inhibition of -0.818%. `CCCCCCCCCCCCCC#CC(O)C(N)CO` (stereo unspecified) showed an inhibition of -4.1%. `CC(=O)Nc1cccc(-n2nnc(SCC(=O)c3cc(-c4ccccc4)no3)n2)c1` gave an inhibition of -46.5%. `CSc1nc2c(c(/C=C/c3ccccc3)c1C#N)CCC2` was tested, and the inhibition was 0.0789%. Work on `OCCNC(=S)Nc1ccccc1-c1ccccc1` yielded an inhibition of 0.487%. `CC1=NOC(=O)/C1=C\c1ccccc1` showed an inhibition of 3.58%. For `OCCNc1nc2ccccc2[nH]1`, the inhibition was -2.41%. `Cn1c(=O)c(/C(N)=N/OC(=O)c2ccccc2Cl)cn(-c2ccccc2)c1=O` was tested, and the inhibition was -0.69%. Work on `CSc1ccc(C(F)(F)F)cc1C(=O)/C=C/N(C)C` yielded an inhibition of -0.344%. `Cc1ccc(OC(=O)c2nn(-c3ccccc3)nc2C)c([N+](=O)[O-])n1` gave an inhibition of -1.37%. `S=C(SCc1ncon1)N1CCSCC1` gave an inhibition of -2.3%. `O=C(CNC(=O)c1ccccc1F)c1ccc(Br)cc1` showed an inhibition of -7.48%. In the case of `COC(=O)c1ccccc1-c1c2ccc(=O)cc-2oc2cc(O)ccc12`, the inhibition is reported as 61.2% (active). `N#C/C(=C\N1CCc2ccccc21)S(=O)(=O)c1ccc(C(F)(F)F)cn1` showed an inhibition of 2.09%. In the case of `NC(=O)c1ccccc1OCCOc1ccccc1C(N)=O`, the inhibition is reported as -1.29%. `CCOC(=O)c1ccc2nc(C(F)(F)F)cc(N3CCN(Cc4ccccc4)CC3)c2c1` gave an inhibition of -1.13%. Work on `O=C(Nn1cnnc1)c1cccs1` yielded an inhibition of 5.13%. `Cc1nc(C)c(-c2ccnc(-c3ccc(Cl)cc3)n2)s1` showed an inhibition of 4.12%. In the case of `CCOC(=O)/C(=N/Nc1ccccc1)C(C)=N`, the inhibition is reported as 1.95%. Compound `N#Cc1cccnc1NNC(=O)c1ccccc1C(=O)O` has an inhibition of -1.06%. For `NC(=O)c1c(C(F)(F)F)cc(C(F)(F)F)cc1C(F)(F)F`, the inhibition was -0.0338%. In the case of `O=C(Sc1ccccc1)c1ccc(C(F)(F)F)cc1`, the inhibition is reported as -0.43%. `FC(F)(F)C1=CC=NCCN1` gave an inhibition of 10.1%. `O=[N+]([O-])c1ccc(N2CCC2)cc1` was tested, and the inhibition was 0.196%. `N#CC(C#N)=C/C=C(/Sc1nc2cc(Cl)ccc2s1)c1ccc(Cl)cc1` gave an inhibition of 3.07%. `CS/C(N)=N/N=C/c1cccs1` showed an inhibition of 1.26%. Work on `O=C(NCc1ccc2c(c1)OCO2)c1cccc2c1OCCCO2` yielded an inhibition of -4.73%. In the case of `CCCCc1c(COC)nc(-c2ccc(Cl)cc2)[nH]c1=O`, the inhibition is reported as 2.14%. `N#C/C(=C\c1ccsc1Sc1ccc(Cl)cc1)S(=O)(=O)c1ccc(Cl)cc1` gave an inhibition of -9.13%. Compound `COc1cccc(/C=N/NC(=S)Nc2cc(C(F)(F)F)cc(C(F)(F)F)c2)c1O` has an inhibition of 5.97%. `O=C(Nc1ccccc1-c1ccccc1)c1cccs1` gave an inhibition of -1.11%. With `Nc1nc(C23CC4CC(CC(C4)C2)C3)cs1` the inhibition was 8.45%. `CC(=O)N1CCc2cc(NC(=S)Nc3ccccc3Cl)ccc21` gave an inhibition of -0.615%. `COc1cc(CC/C(C)=N/O)ccc1O` was tested, and the inhibition was 3.22%. `OC(CN1CCN(c2ccc(C(F)(F)F)cn2)CC1)c1ccc2c(c1)OCCO2` (stereo unspecified) gave an inhibition of -3.57%. In the case of `COc1cc(NC(=O)COc2cc(Cl)c(Cl)cc2Cl)cc(OC)c1OC`, the inhibition is reported as -4.1%. For `Cc1nnc(Sc2ccc([N+](=O)[O-])c(Sc3nnc(C)s3)n2)s1`, the inhibition was 5.33%. `O=C(O)c1ccccc1/C=N/Nc1cc(Cl)ccc1Cl` gave an inhibition of 6.19%. Compound `N#Cc1c(N)nc2c3c1NC(O)(c1ccccc1)C(C#N)C3c1cc(Cl)ccc1O2` (stereo unspecified) has an inhibition of -25.9%. Work on `CSc1nc(N)n(-c2ccccc2)n1` yielded an inhibition of 2.24%. `COc1ccc(CCNCC(O)Cn2ccc3ccccc32)cc1OC` (stereo unspecified) was tested, and the inhibition was -0.35%. `CCOC(=O)C(O)(NC(=O)Nc1ccccc1)C(F)(F)F` (stereo unspecified) showed an inhibition of 6.03%. For `CC(C)(C)c1ccc(NC(=O)c2ccco2)c(NC(=O)C(Cl)(Cl)Cl)c1`, the inhibition was 2.58%. `COc1ccc(NC(=O)C2CC(C)=C(C)CC2C(=O)O)c(N2CCOCC2)n1` (stereo unspecified) showed an inhibition of 1.52%. `COCn1nnc2ccccc21` gave an inhibition of 0.294%. With `Fc1cccc(Cl)c1CN1CCN(c2ncnc3scc(-c4cccs4)c23)CC1` the inhibition was -3.44%. `CCOC(=O)N/N=C(\C)c1cccc(NC(C)=O)c1` gave an inhibition of -0.548%. For `COC(=O)c1sccc1Oc1ccc(Cl)cc1[N+](=O)[O-]`, the inhibition was 2.05%. With `COc1cccc(NC(=S)NNC(=S)NC2CC3CCC2C3)c1` (stereo unspecified) the inhibition was 5.71%. Work on `CCOC(=O)Cc1csc(NC(NC(=O)OCC)(C(F)(F)F)C(F)(F)F)n1` yielded an inhibition of 4.35%. `NC(=O)c1cccc2c1OCCO2` showed an inhibition of 6.89%. Compound `Cn1cnc([N+](=O)[O-])c1N1CCN(C(c2ccccc2)c2ccccc2)CC1` has an inhibition of 0.986%. `Cc1cc(NCc2cccnc2)no1` was tested, and the inhibition was 1.95%. In the case of `O/N=C/c1ccc(F)c(Cl)c1`, the inhibition is reported as 2.78%. In the case of `Cn1cc(Br)c(-c2cccc(NC(=O)c3ccccc3Cl)c2)n1`, the inhibition is reported as 5.94%. Compound `CC(C)S(=O)(=O)/C(C#N)=C/c1ccccc1OC(F)(F)F` has an inhibition of 2.58%. Work on `O=C(Nc1ccc(OCc2ccccc2)cc1)OCC1CN(Cc2ccccc2)CCO1` (stereo unspecified) yielded an inhibition of 5.09%. For `OC(c1ccncc1)c1c[nH]c2ccccc12` (stereo unspecified), the inhibition was -0.868%. Work on `O=C(O)c1onc2ccccc12` yielded an inhibition of -2.58%.
